Here are results for 8 compounds from PubChem BioAssay (Tox21).

Assay [1] can be described thus: qHTS assay to identify aromatase inhibitors - cell viability counter screen (AID 743084).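 Also: cells stimulated with testosterone during compound exposure; nearly all actives have a fitted effect of over 55% in size.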 Also: potency is read from the fitted curve at half-maximal effect.
Assay [2] has as its target Aryl hydrocarbon receptor (Homo sapiens) (UniProt P35869). The assay can be described thus: qHTS assay to identify small molecule that activate the aryl hydrocarbon receptor (AhR) signaling pathway (AID 743085). Also: nearly all actives have a fitted effect of over 15% in size. Also: potency is read from the fitted curve at half-maximal effect.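 As to activation: HG2L7.5c1 human HepG2 liver cells with stably integrated DRE-driven firefly reporter; series mostly up to about 70 µM.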 The method in brief: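 24 h compound exposure, 37C, HepG2-derived HG2L7.5c1 cells with DRE-responsive luciferase. Readouts: fluorescence viability, then luminescence at room temperature after 30 min.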
For orientation: Quantitative high-throughput screening tests each substance at several concentrations.

Assay [3] in a line: qHTS assay to identify small molecule that activate the aryl hydrocarbon receptor (AhR) signaling pathway - cell viability counter screen (AID 743086).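 Also: HepG2 liver cells carrying the AhR DRE luciferase reporter; series mostly up to about 70 µM; nearly all actives have a fitted effect of over 45% in size.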 The method in brief: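 HepG2-AhR-luc (HG2L7.5c1) cells, 4000/well, treated 24 h at 37 C with compound; viability measured as CellTiter-Fluor fluorescence after 30 min in the same wells as the luciferase read.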
In assay [4] the target is Peroxisome proliferator-activated receptor gamma (Homo sapiens) (UniProt P37231). Kind of assay: qHTS assay to identify small molecule antagonists of the peroxisome proliferator-activated receptor gamma (PPARg) signaling pathway (AID 743191; calls by dose curve; also: nearly all actives have a fitted effect of over 30% in size; also: potency is read from the fitted curve at half-maximal effect). The method in brief: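 GeneBLAzer PPARg UAS-bla HEK293H cells, 5 h post-plating, exposed to compounds 17 h at 37C. LiveBLAzer B/G FRET substrate added for 1 h at room temperature; beta-lactamase reporter read by fluorescence intensity.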
Peroxisome proliferator-activated receptor gamma (Homo sapiens), sequence (P37231 whole entry, looked up): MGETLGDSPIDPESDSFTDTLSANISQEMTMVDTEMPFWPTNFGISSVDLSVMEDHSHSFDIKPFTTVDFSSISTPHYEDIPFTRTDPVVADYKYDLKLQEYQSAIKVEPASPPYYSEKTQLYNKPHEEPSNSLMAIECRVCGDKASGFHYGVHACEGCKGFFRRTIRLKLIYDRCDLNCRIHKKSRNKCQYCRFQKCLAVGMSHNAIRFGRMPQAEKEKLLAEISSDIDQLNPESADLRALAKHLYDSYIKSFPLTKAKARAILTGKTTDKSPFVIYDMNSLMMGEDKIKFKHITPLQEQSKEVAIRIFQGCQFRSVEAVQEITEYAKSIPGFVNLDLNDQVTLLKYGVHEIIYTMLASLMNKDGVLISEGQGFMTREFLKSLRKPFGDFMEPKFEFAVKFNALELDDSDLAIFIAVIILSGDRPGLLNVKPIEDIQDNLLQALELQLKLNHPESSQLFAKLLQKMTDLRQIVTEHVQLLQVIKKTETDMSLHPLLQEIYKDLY

Assay [5] is described as follows: qHTS assay to identify small molecule antagonists of the peroxisome proliferator-activated receptor gamma (PPARg) signaling pathway - cell viability counter screen (AID 743194). Also: nearly all actives have a fitted effect of over 55% in size. The method in brief:
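Cytotoxicity counter screen in PPARg-bla HEK293H cells, same wells as reporter assay. Compounds plus 50 nM rosiglitazone (final) for 17 h at 37 C, then viability read by CellTiter-Glo luminescence.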

Assay [6] in a line: qHTS assay for small molecule agonists of the antioxidant response element (ARE) signaling pathway (AID 743202; active = well fitted activation curve with a large enough effect in the signal ratio in the repeat runs, not every such curve was filed as active; the % refers to the signal ratio; also: potency is read from the fitted curve at half-maximal effect). The method in brief: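 HepG2 ARE-bla cells; 16 h treatment at 37 C; FRET-based beta-lactamase fluorescence read after 2 h substrate incubation at room temperature.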
Assay [7] in a line: qHTS assay for small molecule agonists of the antioxidant response element (ARE) signaling pathway - cell viability counter screen (AID 743203; calls by dose curve; also: nearly all actives have a fitted effect of over 55% in size). A digest of the protocol: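 Viability counter screen: CellTiter-Glo luminescence, read after 30 min at room temperature, in ARE-bla HepG2 wells. Compound exposure lasted 16 h at 37C/5% CO2, following a 5 h pre-incubation of the cells after plating.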

Assay [8] in a line: qHTS assay for small molecule activators of the heat shock response signaling pathway - cell viability counter screen (AID 743209). Also: nearly all actives have a fitted effect of over 50% in size. The method in brief:
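Cytotoxicity counter screen run in the same wells as the heat-shock bla reporter assay: HeLa HSE-bla cells, 5 h compound exposure at 37 C, viability read by CellTiter-Glo luminescence.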

Assay [9] can be described thus: qHTS assay for small molecule activators of the heat shock response signaling pathway (AID 743210; active = well fitted activation curve with a large enough effect in the signal ratio in the repeat runs, with a control signal flat, not every such curve was filed as active; the % refers to the signal ratio;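 also: HeLa cells with beta-lactamase reporter driven by heat shock elements; series mostly up to about 63 µM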). A digest of the protocol:
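Following overnight attachment, HSE-bla HeLa cells received test compounds for 5 h at 37 C; beta-lactamase activity was then detected via FRET substrate fluorescence.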

A short description of assay [10]: qHTS assay to identify small molecule agonists of the peroxisome proliferator-activated receptor delta (PPARd) signaling pathway - cell viability counter screen (AID 743211). Also: nearly all actives have a fitted effect of over 55% in size. Also: potency is read from the fitted curve at half-maximal effect. A digest of the protocol:
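Luminescent ATP viability assay (CellTiter-Glo, 30 min RT) in UAS-bla HEK293H cells carrying the PPAR delta reporter construct, 3000 cells/well, after a 17 h compound treatment at 37 C.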

Assay [11] can be described thus: qHTS assay to identify small molecule antagonists of the peroxisome proliferator-activated receptor delta (PPARd) signaling pathway - cell viability counter screen (AID 743213). Also: nearly all actives have a fitted effect of over 50% in size. A digest of the protocol:
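In this counter screen, HEK293H cells carrying a UAS-beta-lactamase reporter are co-treated with test compounds and 300 nM L165041 (final) for 17 h at 37 C; cell viability is quantified by CellTiter-Glo luminescence.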

Assay [12] addresses Peroxisome proliferator-activated receptor delta (Homo sapiens) (UniProt Q03181). Kind of assay: qHTS assay to identify small molecule antagonists of the peroxisome proliferator-activated receptor delta (PPARd) signaling pathway (AID 743215; active = well fitted inhibition curve with a large enough effect in the signal ratio in the repeat runs, not every such curve was filed as active; the % refers to the signal ratio;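 also: cells stimulated with agonist L165041 at 300 nM final during compound exposure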; also: potency is read from the fitted curve at half-maximal effect). A digest of the protocol:
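Agonist L165041 (300 nM final) added with compound to PPARd-bla HEK293H UAS-bla reporter cells; 17 h incubation at 37 C. Read-out: LiveBLAzer FRET substrate, 2 h at room temperature, fluorescence intensity.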

The target of assay [13] is Bile acid receptor (Homo sapiens) (UniProt Q96RI1). The assay can be described thus: qHTS assay to identify small molecule antagonists of the farnesoid-X-receptor (FXR) signaling pathway (AID 743217; active = well fitted inhibition curve with a large enough effect in the signal ratio in the repeat runs, not every such curve was filed as active; the % refers to the signal ratio). The method in brief:
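Antagonist mode: chenodeoxycholic acid at 50 uM final stimulates a UAS-driven beta-lactamase reporter in HEK 293T FXR-bla cells during 16 h, 37C compound exposure. Read-out is FRET substrate fluorescence after 2 h at room temperature.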

Assay [14] can be described thus: qHTS assay to identify small molecule agonists of the farnesoid-X-receptor (FXR) signaling pathway - cell viability counter screen (AID 743218). Also: nearly all actives have a fitted effect of over 45% in size. A digest of the protocol: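 Viability counter screen in the same wells: CellTiter-Glo luminescence, 30 min room-temperature incubation, measured after the beta-lactamase read. Cells were GeneBLAzer FXR-UAS-bla HEK 293T, compound-treated 16 h at 37C.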

For assay [15], the target named is Bile acid receptor (Homo sapiens) (UniProt Q96RI1). The assay can be described thus: qHTS assay to identify small molecule agonists of the farnesoid-X-receptor (FXR) signaling pathway (AID 743220; active = well fitted activation curve with a large enough effect in the signal ratio in the repeat runs, not every such curve was filed as active; the % refers to the signal ratio). The method in brief:
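FXR-UAS-bla HEK 293T cells carrying a UAS-driven beta-lactamase reporter were plated for 5 h at 37C/5% CO2, then exposed to DMSO-dissolved Tox21 10K compounds for 16 h at 37C. A LiveBLAzer B/G FRET substrate was loaded for 2 h at room temperature before fluorescence reading.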

Assay [16] in a line: qHTS assay to identify small molecule antagonists of the farnesoid-X-receptor (FXR) signaling pathway - cell viability counter screen (AID 743221; active = well fitted cell-killing curve with a large enough effect in the repeat runs, not every such curve was filed as active; also: nearly all actives have a fitted effect of over 50% in size). A digest of the protocol:
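In GeneBLAzer FXR-UAS-bla HEK 293T cells stimulated with 50 uM chenodeoxycholic acid (final), compounds acted for 16 h at 37 C. Viability was assessed afterwards by CellTiter-Glo luminescence.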

Assay [17] has as its target Vitamin D3 receptor (Homo sapiens) (UniProt P11473). Kind of assay: qHTS assay to identify small molecule agonists of the vitamin D receptor (VDR) signaling pathway (AID 743222; calls by dose curve). The method in brief:
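Agonist mode, beta-lactamase reporter: fluorescence from LiveBLAzer B/G FRET substrate (2 h, room temperature) read after 16 h compound treatment at 37 C of VDR-bla cells, which were pre-incubated 4 h after seeding.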

Assay [18] has the same target. The assay can be described thus: qHTS assay to identify small molecule antagonists of the vitamin D receptor (VDR) signaling pathway (AID 743223; active = well fitted inhibition curve with a large enough effect in the signal ratio in the repeat runs, not every such curve was filed as active; the % refers to the signal ratio). A digest of the protocol: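 Agonist 1alpha,25-dihydroxyvitamin D3 (3 nM in well) was added with each compound to VDR-bla cells preincubated 4 h. Cells stood 16 h at 37C, then FRET substrate 2 h at room temperature; fluorescence intensity recorded.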

The target in assay [19] is Peroxisome proliferator-activated receptor delta (Homo sapiens) (UniProt Q03181). Kind of assay: qHTS assay to identify small molecule agonists of the peroxisome proliferator-activated receptor delta (PPARd) signaling pathway (AID 743212; calls by dose curve). The method in brief: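 Tox21 library screened in GeneBLAzer PPARd UAS-bla HEK293H cells. After compound treatment at 37 C, a FRET-based beta-lactamase substrate was applied for 2 h and fluorescence recorded.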
Peroxisome proliferator-activated receptor delta (Homo sapiens), sequence (Q03181 whole entry, looked up): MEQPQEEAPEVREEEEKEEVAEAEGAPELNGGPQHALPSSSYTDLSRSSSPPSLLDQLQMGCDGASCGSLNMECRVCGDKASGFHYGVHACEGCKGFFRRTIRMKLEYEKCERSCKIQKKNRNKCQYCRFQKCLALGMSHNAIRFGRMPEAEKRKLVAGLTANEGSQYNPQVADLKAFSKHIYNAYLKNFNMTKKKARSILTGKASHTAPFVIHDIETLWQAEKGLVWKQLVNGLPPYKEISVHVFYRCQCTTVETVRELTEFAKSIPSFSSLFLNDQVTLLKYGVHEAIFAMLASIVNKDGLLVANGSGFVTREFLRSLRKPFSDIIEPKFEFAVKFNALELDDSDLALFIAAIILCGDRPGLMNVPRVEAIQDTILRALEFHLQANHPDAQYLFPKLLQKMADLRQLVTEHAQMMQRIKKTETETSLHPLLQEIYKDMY

Where “and” joins values, the source holds several entries; their conditions need not be identical. Equal entries are not always repeated. Inconclusive results are not listed. Some structures have more than one record in an assay (separate samples or runs), and their calls can disagree. Calls of active or inactive are those of the source. Unless noted, calls follow the shape of the dose curve; as a rule, active = well fitted curve in the direction sought with a large enough effect in the repeat runs; inconclusive = weak or mixed curves; inactive = no such curve, though single readings can be large; an effect the other way counts as inactive or inconclusive.

Bile acid receptor (Homo sapiens), sequence (Q96RI1 whole entry, looked up): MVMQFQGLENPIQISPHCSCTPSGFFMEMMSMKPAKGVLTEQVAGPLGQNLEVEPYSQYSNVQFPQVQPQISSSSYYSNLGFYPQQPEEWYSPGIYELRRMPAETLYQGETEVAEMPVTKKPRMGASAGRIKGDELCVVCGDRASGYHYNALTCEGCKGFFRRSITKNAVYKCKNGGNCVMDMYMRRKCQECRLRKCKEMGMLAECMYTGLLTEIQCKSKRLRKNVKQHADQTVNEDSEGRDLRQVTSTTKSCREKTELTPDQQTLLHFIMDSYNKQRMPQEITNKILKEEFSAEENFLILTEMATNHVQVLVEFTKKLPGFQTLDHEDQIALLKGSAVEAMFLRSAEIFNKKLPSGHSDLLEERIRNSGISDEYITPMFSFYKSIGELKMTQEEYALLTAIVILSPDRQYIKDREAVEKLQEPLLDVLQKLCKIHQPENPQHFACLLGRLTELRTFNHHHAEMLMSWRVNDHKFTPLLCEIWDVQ
Aryl hydrocarbon receptor (Homo sapiens), sequence (P35869 whole entry, looked up): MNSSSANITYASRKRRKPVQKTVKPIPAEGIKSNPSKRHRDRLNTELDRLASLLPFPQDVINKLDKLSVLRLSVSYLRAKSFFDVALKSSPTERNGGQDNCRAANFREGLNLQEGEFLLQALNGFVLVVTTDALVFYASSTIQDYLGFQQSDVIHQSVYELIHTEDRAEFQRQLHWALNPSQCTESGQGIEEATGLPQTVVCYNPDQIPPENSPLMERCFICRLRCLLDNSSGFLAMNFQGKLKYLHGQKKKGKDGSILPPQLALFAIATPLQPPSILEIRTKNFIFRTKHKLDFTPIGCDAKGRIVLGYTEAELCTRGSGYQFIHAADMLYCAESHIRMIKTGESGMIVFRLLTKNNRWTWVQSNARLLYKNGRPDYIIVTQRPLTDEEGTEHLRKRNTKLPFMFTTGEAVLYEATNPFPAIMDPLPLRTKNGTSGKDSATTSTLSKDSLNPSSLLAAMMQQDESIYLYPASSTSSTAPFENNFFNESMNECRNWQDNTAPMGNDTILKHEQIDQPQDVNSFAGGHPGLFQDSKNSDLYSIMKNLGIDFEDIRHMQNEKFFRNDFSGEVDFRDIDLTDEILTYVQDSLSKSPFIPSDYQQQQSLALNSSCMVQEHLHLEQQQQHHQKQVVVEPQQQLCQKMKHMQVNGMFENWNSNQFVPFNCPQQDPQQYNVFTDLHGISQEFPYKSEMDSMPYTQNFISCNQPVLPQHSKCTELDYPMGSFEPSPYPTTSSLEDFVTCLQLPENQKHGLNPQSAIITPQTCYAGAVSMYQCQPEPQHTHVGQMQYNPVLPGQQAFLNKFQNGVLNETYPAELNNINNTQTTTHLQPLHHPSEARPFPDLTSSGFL
Vitamin D3 receptor (Homo sapiens), sequence (P11473 whole entry, looked up): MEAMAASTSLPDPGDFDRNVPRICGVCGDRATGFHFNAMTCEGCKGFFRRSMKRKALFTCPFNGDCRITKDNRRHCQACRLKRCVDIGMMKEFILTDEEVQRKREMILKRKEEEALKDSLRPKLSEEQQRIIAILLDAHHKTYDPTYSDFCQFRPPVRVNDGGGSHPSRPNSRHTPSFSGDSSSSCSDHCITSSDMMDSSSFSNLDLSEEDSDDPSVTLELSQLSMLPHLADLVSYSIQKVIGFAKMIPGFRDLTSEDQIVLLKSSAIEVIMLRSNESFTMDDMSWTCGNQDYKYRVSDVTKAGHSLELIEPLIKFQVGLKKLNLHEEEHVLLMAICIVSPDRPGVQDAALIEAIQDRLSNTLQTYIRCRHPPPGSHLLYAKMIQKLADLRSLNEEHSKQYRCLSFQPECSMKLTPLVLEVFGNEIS

As to `C=COCC1CCC(CO)CC1` (centres undefined), the Potency result in assay [1], in [2], in assay [3], in assay [4], in [6] and in [7] was “inactive” throughout. Moreover, the Potency entry in assay [10], in assay [11], in assay [12], in [14] and in assay [16] was “inactive” each time. The result in assay [5], in assay [8], in [9], in assay [13], in [15] and in assay [17] was inactive. In assay [18], the call was inactive.
Take `COC(=O)c1c(Cl)c(Cl)c(C(=O)OC)c(Cl)c1Cl`: the Potency entry in [1], in [3], in assay [4], in assay [7], in assay [10] and in assay [11] was “inactive” in each case. Moreover, the Potency entry in [12], in [14] and in assay [16] was “inactive” throughout. In assay [2], the Potency result was “inactive and 48.6 µM (active)”. Further, the compound was called inactive in [5], in assay [8], in assay [9], in [19], in assay [13] and in assay [15]. Moreover, in assay [17], the compound was classed as inactive.
For the compound `C[C@H](NC(CCc1ccccc1)C(=O)O)C(=O)N1CCC[C@H]1C(=O)O` (some centres undefined), the Potency result in assay [1], in assay [2], in assay [3], in assay [4], in [6] and in [7] was “inactive” throughout. Besides, the Potency result in assay [10], in [12], in assay [14] and in assay [16] was “inactive” each time. Besides, the result in assay [5], in assay [8], in [9], in assay [19], in [17] and in assay [18] was inactive.
With `Cc1c(NC(C)C)c(=O)n(-c2ccccc2)n1C`, the Potency result in assay [1], in [2], in assay [3], in [4], in assay [6] and in assay [7] was “inactive” throughout. In addition, the Potency entry in assay [10], in assay [11], in [12] and in [16] was “inactive” each time. In addition, the outcome in assay [5], in assay [8], in [9], in assay [19], in assay [17] and in [18] was inactive.
Turning to `CCCc1cc(C(N)=S)ccn1`, the Potency entry in assay [1], in assay [2], in assay [3], in assay [4], in assay [6] and in assay [7] was “inactive” each time. For the same compound, the Potency entry in assay [10], in assay [11] and in assay [16] was “inactive” throughout. In addition, the result in assay [5], in assay [8] and in assay [9] was inactive.
Consider `CC(C)(C)c1ccc(O)c(O)c1`, for which the Potency in [1] was 54.5 µM (active); in assay [2], 70.9 µM (active) and 34.4 µM (active); in assay [4], 18 µM (active); in [6], 28.2 µM (active) and 24.3 µM (active); in assay [10], 25.4 µM (active); in assay [12] it was 50.7 µM (active). Also, the Potency entry in [3], in assay [14] and in assay [16] was “inactive” each time. Also, the outcome in assay [5], in [8] and in assay [17] was inactive.
For the compound `Nc1c[n+](N2CCOCC2)no1`, the Potency entry in assay [1], in [2], in [3], in assay [6], in [7] and in assay [10] was “inactive” throughout. Further, the Potency result in [11], in assay [12], in [14] and in assay [16] was “inactive” in each case. Moreover, the result in assay [5], in assay [8], in [9], in [19], in assay [13] and in assay [15] was inactive.
In the case of `Nc1ccc(S(=O)(=O)Nc2ccnn2-c2ccccc2)cc1`, the Potency result in [1], in [2], in assay [3], in assay [4], in [6] and in assay [7] was “inactive” each time. In addition, the Potency entry in [10], in [11], in assay [14] and in assay [16] was “inactive” throughout. Besides, the compound was classed as inactive in assay [5], in assay [8], in assay [9], in assay [13], in assay [15] and in assay [17]. For the same compound, in [18], the compound was classed as inactive.
